These results are taken from PubChem BioAssay (NCI).

A short description of experiment [1]: NCI Yeast Anticancer Drug Screen. Data for the rad50 strain (AID 155).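 Also: 0% = growth of vehicle-only cultures of the same strain.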 Conditions: S. cerevisiae rad50 strain growth inhibition; at 50.0 µM; hits give high values. In short, it runs like this: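 A DNA repair-deficient yeast mutant serves as the test organism; compound-induced growth inhibition is calculated against vehicle-treated cells.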
Experiment [2] is described as follows: NCI Yeast Anticancer Drug Screen. Data for the mec2-1 strain (AID 157). Conditions: S. cerevisiae mec2-1 strain, at 50.0 µM, hits give high values. The essentials: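 Using mec2-1 yeast: add compound, measure growth, express inhibition versus vehicle-treated cultures.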
Experiment [3] in a line: NCI Yeast Anticancer Drug Screen. Data for the sgs1 mgt1 strain (AID 161).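 Also: 0% = growth of cultures given vehicle only.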 As to conditions: S. cerevisiae sgs1 mgt1 strain, at 50.0 µM, hits give high values. The essentials:
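Growth of a repair-deficient yeast mutant was monitored after compound treatment and expressed as inhibition relative to vehicle-treated cultures.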

Experiment [4] in a line: NCI Yeast Anticancer Drug Screen. Data for the cln2 rad14 strain (AID 165).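 Also: 0% = growth equal to vehicle treated cultures.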 Conditions: S. cerevisiae cln2 rad14 strain, at 50.0 µM, hits give high values. In short, it runs like this:
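Yeast strain cln2 rad14, bearing defects in cell cycle control and DNA repair, serves as the test system; values reflect growth inhibition compared with vehicle.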

Experiment [5] can be described thus: NCI Yeast Anticancer Drug Screen. Data for the bub3 strain (AID 167). As to conditions: S. cerevisiae bub3 mutant strain, at 50.0 µM, hits give high values. The essentials:
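Inhibition values come from growth of compound-treated mutant yeast normalised to vehicle-treated controls.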

Experiment [6] is described as follows: NCI Yeast Anticancer Drug Screen. Data for the mlh1 rad18 strain (AID 175). As to conditions: S. cerevisiae mlh1 rad18 strain growth inhibition; at 50.0 µM; hits give high values. In short, it runs like this:
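Steps: expose repair-defective yeast to compound; measure growth; express inhibition against vehicle-treated controls.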

Each structure is given as a SMILES string. About 79,000 compounds went through this panel and 15% of them were active in at least one assay; those are over-represented in the sample as a whole. Values without a mark were called inactive. Activity calls are given as the source filed them. Rule as the data show it: active = growth inhibition above about 70%; inactive = the rest.

With `C#C[C@@H](CCCC)OC(=O)N[C@H](C)c1ccccc1`, the growth inhibition was 58.9% in experiment [1]; 49.6% in experiment [2]; 64.5% in experiment [3]; -11.6% in experiment [4]; 22.5% in experiment [5]; 16.1% in experiment [6].
`O=[N+]([O-])c1ccc(N=NN2CCOCC2)cc1`: the growth inhibition in experiment [1] is -0.55%; in experiment [2] it was 3.5%; in experiment [3], -1.4%; in experiment [4], -1%; in experiment [5] it was -10.7%; in experiment [6] it was 6.55%.
For `CCN(CC)CCNc1ccc2ncn3c4c(OC)ccc(OC)c4c(=O)c1c23`, the growth inhibition in experiment [1] was -21.1%; in experiment [2], -22.2%; in experiment [3], 0.9%; in experiment [4], 22.6%; in experiment [5] it was -47%; in experiment [6] it was 62.1%.
In the case of `Nc1nc2cc(COc3ccc(C(=O)O)cc3)ccc2nc1-c1ccccc1`, the growth inhibition in experiment [1] is -28.6%; in experiment [2], -17.9%; in experiment [3] it was -13.8%; in experiment [4], -2.9%; in experiment [5], -26.2%; in experiment [6] it was -15.1%.
On to `O=C(NCCNCCCNC(=O)c1cc(-c2ccccc2)nc2ccccc12)c1cccc(OCc2ccccc2)c1OCc1ccccc1`, for which the growth inhibition is 86.3% (active) in experiment [1]; 90.9% (active) in experiment [2]; 90.3% (active) in experiment [3]; 87.5% (active) in experiment [4]; 89.2% (active) in experiment [5]; 85.8% (active) in experiment [6].
As for `CC1C2(C)OCC(C#N)(C(=N)O2)C1(C#N)C#N` (stereo not given), the growth inhibition was 21.2% in experiment [1]; 12.2% in experiment [2]; -44.5% in experiment [3]; -18.3% in experiment [4]; -40% in experiment [5]; 3.65% in experiment [6].
As to `O=S1c2ccccc2NC(c2ccc3ccccc3c2)CC1c1ccccc1` (stereo not given), the growth inhibition in experiment [1] is -46.2%; in experiment [2], -22.1%; in experiment [3], -6.75%; in experiment [4], 1.9%; in experiment [5] it was 5.05%; in experiment [6], -18.2%.
`C[C@@H]1S[C@H](c2c(F)cccc2Cl)n2c1nc1ccccc12`: the growth inhibition in experiment [1] was 78.7% (active); in experiment [2], 82.7% (active); in experiment [3], 86.6% (active); in experiment [4], 82.2% (active); in experiment [5] it was 68.2%; in experiment [6] it was 78.1% (active).
As to `COc1ccc2c(c1)C(=O)CC(C(N)=O)C2` (stereo not given), the growth inhibition in experiment [1] is 20.6%; in experiment [2], 2.85%; in experiment [3] it was -29.9%; in experiment [4] it was 3.6%; in experiment [5], -13.7%; in experiment [6], -32%.
Consider `COC(=O)[C@@H]1CON(Cc2ccccc2)C1CC1(C)OCCO1` (stereo not given in full), for which the growth inhibition in experiment [1] is 0.85%; in experiment [2], -7.3%; in experiment [3], 23.8%; in experiment [4] it was 0.6%; in experiment [5] it was 7.35%; in experiment [6], 8.45%.
For `C#CCn1c(=O)c2ccccc2n(CC#C)c1=O`, the growth inhibition in experiment [1] is -10.3%; in experiment [2], -1.6%; in experiment [3] it was -6.3%; in experiment [4], 15.8%; in experiment [5], 9.05%; in experiment [6] it was 23.9%.
`CCOC(=O)c1c(N)n(-c2ccccc2)c(=S)n(-c2ccccc2)c1=O`: the growth inhibition in experiment [1] was -17%; in experiment [2], -24.4%; in experiment [3], -32.5%; in experiment [4], 14.6%; in experiment [5], -40.2%; in experiment [6], -41.4%.
`c1cnc2ncncc2n1`: the growth inhibition in experiment [1] was -2.6%; in experiment [2], 32.4%; in experiment [3], -8.55%; in experiment [4], 28.8%; in experiment [5], 14.4%; in experiment [6], 12.5%.
Turning to `CC1=CCC(CC=O)C1(C)C` (stereo not given), the growth inhibition in experiment [1] is 9.95%; in experiment [2], -1.95%; in experiment [3], -6.3%; in experiment [4], -43.4%; in experiment [5] it was -6.65%; in experiment [6], -3.45%.
As to `Cc1ccc(S(=O)(=O)N2CCN(S(=O)(=O)c3ccc(C)cc3)COC2)cc1`, the growth inhibition in experiment [1] is -1.1%; in experiment [2] it was -0.4%; in experiment [3] it was -5.15%; in experiment [4], -3.85%; in experiment [5], -1.6%; in experiment [6], -9.85%.
Take `CCOCC1OCCCO1`: the growth inhibition is -13.5% in experiment [1]; 12.4% in experiment [2]; 1.6% in experiment [3]; -9.85% in experiment [4]; -10% in experiment [5]; 7.15% in experiment [6].
For `CCCC(=O)OCC1OC(n2cc(F)c(=O)[nH]c2=O)CC1O` (stereo not given), the growth inhibition is 14.2% in experiment [1]; -4.2% in experiment [2]; 5.65% in experiment [3]; 9.7% in experiment [4]; 6.65% in experiment [5]; -27.4% in experiment [6].
Regarding `Cc1cc(=O)[nH]c(NNC(C#N)c2c(O)ccc3ccccc23)n1` (stereo not given), the growth inhibition was 23.6% in experiment [1]; 13.2% in experiment [2]; 24.2% in experiment [3]; -2.9% in experiment [4]; 1.45% in experiment [5]; 12.9% in experiment [6].
For `O=c1c2ccccc2nc(-c2ccccc2)n1NC(=S)Nc1ccccc1`, the growth inhibition in experiment [1] was -27.9%; in experiment [2], -42.6%; in experiment [3] it was -39.8%; in experiment [4], -13.8%; in experiment [5], -19.9%; in experiment [6] it was -19%.
Take `O=S1(=O)CC2C3CC(Oc4ccccc4)C(C3)C2C1` (stereo not given): the growth inhibition in experiment [1] is -9.85%; in experiment [2] it was -6.35%; in experiment [3], -4.2%; in experiment [4], -20.9%; in experiment [5], -26.6%; in experiment [6], -6.5%.
